# Experimental data reported in article PMC11062922 (Nature Chemical Biology, 2023).
# Read-outs that look alike come from different tables or passages of the source.
# Experiments:
# Parameters in all cases: species or system human, MV4-11 + K-562 + COLO205 + SK-N-BE2 + OVCAR-8
# CDK4 = conditions: read-out: apparent Kd, n = 1
# PIM2 = conditions: read-out: apparent Kd, compound concentrations: 100 nM and 1000 nM (sheet 'Samples'), n = 1
# PRKAG1 = conditions: read-out: apparent Kd, n = 1
# PYGL = conditions: read-out: apparent Kd, n = 1
# EPHB3 = conditions: read-out: apparent Kd; compound concentrations: 100 nM and 1000 nM (sheet 'Samples'), CATDS: 4.67907505867102E-2; n = 1
# IRAK3 = conditions: read-out: apparent Kd; compound concentrations:100 nM and 1000 nM (sheet 'Samples'); n = 1
# PKN3 = conditions: read-out: apparent Kd; compound concentrations:100 nM and 1000 nM (sheet 'Samples'); n = 1
# MAPK9 = conditions: read-out: apparent Kd, n = 1
# NLK = conditions: read-out: apparent Kd, n = 1
# PIK3CG = conditions: read-out: apparent Kd; compound concentrations: 100 nM and 1000 nM (sheet 'Samples'), CATDS: 5.53437190113686E-2; n = 1
# ACAD11 = conditions: read-out: apparent Kd; compound concentrations:100 nM and 1000 nM (sheet 'Samples'); n = 1
# STK10 = conditions: read-out: apparent Kd; compound concentrations:100 nM and 1000 nM (sheet 'Samples'); n = 1
# [1] = compound concentrations:100 nM and 1000 nM (sheet 'Samples')
compound,measurement,setting,value
Cc1ccc(NC(=O)c2ccc(Cl)cc2)cc1-c1ccc(C(=O)Nc2ccncc2)cc1 [GSK1398467A],potency estimated from few doses,"CDK4; compound concentrations: 100 nM and 1000 nM (sheet 'Samples'), CATDS: 0.17554209006480601",1650 nM
Clc1ccc(-c2nn3ncccc3c2-c2ccnc(Nc3ccccc3)n2)cc1 [GW829055X],potency estimated from few doses,"CDK4; compound concentrations: 100 nM and 1000 nM (sheet 'Samples'), CATDS: 3.2528026841687298E-2",1960 nM
same,potency estimated from few doses,PIM2; CATDS: 3.1911296970739501E-2,2070 nM
same,potency estimated from few doses,"PRKAG1; compound concentrations: 100 nM and 1000 nM (sheet 'Samples'), CATDS: 3.7997381036159197E-2",1320 nM
same,potency estimated from few doses,"PYGL; compound concentrations: 100 nM and 1000 nM (sheet 'Samples'), CATDS: 3.3581254695289102E-2",1800 nM
Fc1cccc(COc2ccc(Nc3ncncc3C#Cc3ccccc3)cc2Cl)c1 [GW651576X],potency estimated from few doses,EPHB3,2080 nM
NC(=O)c1cccnc1COc1cc(-c2ccc(N3CCOCC3)nc2)cc2ncccc12 [BI01125081],potency estimated from few doses,IRAK3,577 nM
Nc1c(C(=O)c2ccccc2)cnn1-c1ccc(F)cc1 [RO1151246-000],potency estimated from few doses,PKN3,2070 nM
COc1ccc(-c2nn3ncccc3c2-c2ccnc(Nc3ccc4c(c3)OCCO4)n2)cc1 [GW827106X],potency estimated from few doses,"MAPK9; compound concentrations: 100 nM and 1000 nM (sheet 'Samples'), CATDS: 4.4079434043462103E-2",2070 nM
same,potency estimated from few doses,"NLK; compound concentrations: 100 nM and 1000 nM (sheet 'Samples'), CATDS: 4.4703419918465902E-2",1990 nM
same,potency estimated from few doses,PIK3CG,1180 nM
Cc1ccc(CC(=O)N2CCc3cc(-c4cn(C)c5ncnc(N)c45)ccc32)cc1 [GSK2634758A],potency estimated from few doses,"CDK4; compound concentrations: 100 nM and 1000 nM (sheet 'Samples'), CATDS: 0.135917779714779",2250 nM
COc1cc2ncn(-c3cc(O[C@H](C)c4ccccc4Cl)c(C(N)=O)s3)c2cc1OC [GSK237701A],potency estimated from few doses,ACAD11,756 nM
same,potency estimated from few doses,STK10,574 nM
Fc1ccc(-c2ncn(C3CCNCC3)c2-c2ccnc(Oc3ccc4c(c3)OCO4)n2)cc1 [SB-250715],potency estimated from few doses,MAPK9; [1],1260 nM
same,potency estimated from few doses,PRKAG1; [1],1750 nM
same,potency estimated from few doses,PYGL; [1],1990 nM
COc1ccc(C2=C(Nc3cccc(O)c3)C(=O)NC2=O)cc1 [SB-390766],potency estimated from few doses,NLK; [1],2210 nM
COc1cc(N2CCN(C(C)C)CC2)ccc1Nc1nc(Nc2cccc(F)c2C(=O)O)c2cc[nH]c2n1 [GSK1819799A],potency estimated from few doses,"MAPK9; compound concentrations: 100 nM and 1000 nM (sheet 'Samples'), CATDS: 0.24378772023950801",74.5 nM
same,potency estimated from few doses,PIM2; CATDS: 4.4865682499900299E-2,1710 nM
COc1ccc(C2=C(c3cn(C)c4ccccc34)C(=O)NC2=O)cc1OC [RO3206363-000],potency estimated from few doses,"MAPK9; compound concentrations: 100 nM and 1000 nM (sheet 'Samples'), CATDS: 8.8329407260920895E-2",133 nM
same,potency estimated from few doses,"PRKAG1; compound concentrations: 100 nM and 1000 nM (sheet 'Samples'), CATDS: 0.103334601265543",99.5 nM
same,potency estimated from few doses,"PYGL; compound concentrations: 100 nM and 1000 nM (sheet 'Samples'), CATDS: 3.1878798319940699E-2",1850 nM
COc1cc(F)c(F)c(F)c1C(=O)c1cnc(NC2CCN(S(C)(=O)=O)CC2)nc1N [RO4600703-000],potency estimated from few doses,CDK4; [1],1310 nM
